# ± gives the standard deviation of the averaged measurements. Over roughly 33,000 sequences, “E-score (rank enrichment, -0.5 to 0.5)” has its median near -0.0075; the highest 2% begin near 0.23. The sample as a whole holds a higher share of the highest values than the screen did.
# Test system: WT Max(13-93) synthetic (M65Nle)
# Experiment: PBM 8-mer E-score (E-score (rank enrichment, -0.5 to 0.5)); higher = stronger preferential binding
# Experimental: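 Protein binding microarray (universal PBM chip covering all 10-mers in fixed probe flanks) with chemically synthesized human Max(13-93) bHLH-LZ analogs (not full-length Max) bearing noncanonical residues (hArg, Tha, Aib, Nle at 65) and aromatic Cys staples. Read-out per 8-mer (and its reverse complement): E-score (rank-based enrichment, -0.5 to 0.5) and Z-score of median probe intensity.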
row,Sequence,PBM 8-mer E-score
1,ACGCTAAA,-0.0749 ± 0.18
2,TACGTGGA,0.109 ± 0.08
3,GAACATGC,0.164 ± 0.015
4,AATGTTGA,-0.0484 ± 0.091
5,CCAGAGTC,-0.155 ± 0.0016
6,GTCGGTCA,-0.151 ± 0.14
7,ACCATTCA,0.233 ± 0.0053
8,CGGGCGAA,-0.0278 ± 0.057
9,TAGTCAAA,0.14 ± 0.09
10,CTTTATAA,0.127 ± 0.026
11,GACCATCA,-0.057 ± 0.034
12,ACACATGC,0.23 ± 0.089
13,ATGAAAAA,0.158 ± 0.13
14,ATTTCTAG,0.0411 ± 0.07
15,AGGAGCAT,0.00459 ± 0.16
16,GTACATAA,0.236 ± 0.0032
17,AGTTATTA,0.245 ± 0.038
18,AAAGAAAC,0.0488 ± 0.013
19,ATATAGTG,0.2556 ± 0.0011
20,AGTCTGTG,-0.264 ± 0.097
21,ACACACGC,0.208 ± 0.02
22,ACACGCTG,0.0854 ± 0.074
23,TATGGTAA,0.104 ± 0.1

row,Sequence,PBM 8-mer E-score
1,AAGTACAC,0.235 ± 0.075
2,CGCATGCG,0.277 ± 0.018
3,GATGACAA,0.147 ± 0.014
4,CTAAAGCA,0.0761 ± 0.037
5,CGACGTGC,-0.0266 ± 0.031
6,CGCTTCTA,-0.0256 ± 0.055
7,ACGTGTTG,0.378 ± 0.067
8,AACAGGTC,-0.0763 ± 0.049
9,GTTAACAA,0.138 ± 0.024
10,ACTTGCTA,0.0291 ± 0.18
11,AAAACATG,0.28 ± 0.024
12,GGAGCTTA,-0.168 ± 0.098
13,ATATTCAT,0.218 ± 0.056
14,GATTAAAC,0.0366 ± 0.087
15,AACGTGAT,0.268 ± 0.014
16,CATGTTTC,0.192 ± 0.017
17,ATCATGTG,0.264 ± 0.022
18,ATCAAACA,0.238 ± 0.041
19,CAACATAA,0.167 ± 0.0094
20,ATTTTGTG,0.145 ± 0.021
21,ACGTGAAA,0.279 ± 0.041
22,CTGGACAA,-0.0424 ± 0.18
23,ACAATACT,0.117 ± 0.14

row,Sequence,PBM 8-mer E-score
1,AACGCATG,0.305 ± 0.042
2,ACCACGCG,0.361 ± 0.016
3,ACATGCGC,0.0958 ± 0.095
4,GAATTGCA,0.06 ± 0.059
5,CACGGTAG,-0.0473 ± 0.022
6,ACGAACCG,-0.0438 ± 0.041
7,AGCACGTC,-0.118 ± 0.093
8,CGGGTTGC,-0.0971 ± 0.064
9,AAGTGTCG,0.0847 ± 0.052
10,GATCCACC,-0.171 ± 0.058
11,CATAACTA,0.167 ± 0.0044
12,GTCGCATA,0.127 ± 0.004
13,ACCATCCA,0.0359 ± 0.035
14,CCGACCAG,-0.175 ± 0.0087
15,GCTACTTA,0.0733 ± 0.061
16,CAGCGCCA,-0.237 ± 0.0045
17,CTTTCGTC,0.0247 ± 0.074
18,CGGTGACA,-0.162 ± 0.13
19,ATGCATGC,0.203 ± 0.04
20,GATGTGGC,-0.117 ± 0.057
21,CCGTGATA,-0.0612 ± 0.11
22,CCCCCAGG,-0.289 ± 0.17
23,AAATACGC,0.237 ± 0.027

row,Sequence,PBM 8-mer E-score
1,AATAACTA,0.125 ± 0.0044
2,AAGCTCCC,-0.171 ± 0.036
3,ACGTTTTC,0.116 ± 0.034
4,GATACCAA,-0.0524 ± 0.022
5,ATAACCAG,0.113 ± 0.031
6,CTGATTAA,0.192 ± 0.081
7,CGGCATGC,0.124 ± 0.05
8,GCATGTCA,0.208 ± 0.011
9,ACTAAAAT,0.073 ± 0.087
10,CCAGAATA,-0.0319 ± 0.024
11,CATATTAC,0.156 ± 0.05
12,AGCATGCG,0.326 ± 0.055
13,CTTGGGAC,-0.183 ± 0.081
14,CCTGATGA,-0.114 ± 0.085
15,AACGTGTG,0.178 ± 0.016
16,AAAATGAC,0.174 ± 0.013
17,ATATAAAG,0.138 ± 0.006
18,ACTGTGTC,-0.00876 ± 0.03
19,GATAACTA,0.235 ± 0.061
20,CAACCCTA,0.00074 ± 0.036
